Bioassay records: PubChem, National Center for Advancing Translational Sciences (NCATS)
Only some compounds are listed: those with a hit (about 1.9% of all), similar ones and a draw of the others.
HTT ATP protect – protects HTT-Q103 PC12 cells, measured by ATP; AID 1471; Potency, µM (titrated, usually from 56.4 µM), inactives show cytoprotection (ATP increase), usual class: activators; PC12 HTT-Q103 induced, cytoprotection, ATP luminescence, 40 h; hit rate 0.14% among 230,000; also: potency is read from the fitted curve at half-maximal effect; % of control where 0% means no effect; nearly all actives have a fitted effect of over 45% in size
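Readout: ATPlite luminescence (ATP level). Model: stable PC12, inducible Htt exon1 Q103-GFP. Inducer: tebufenozide, 100 nM final. Compounds: dose series. No G418 in medium.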
IMPase Li inh – IMPase inhibition in cells with lithium potentiation. CHO-M1 cells, IP1 TR-FRET (IP-One), carbachol + lithium. hit rate 0.35% among 210,000. Potency, µM (doses to about 59.4 µM), for inactives: at the highest dose activity, negative = IMPase inhibition, hits mostly inhibitors;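 also: IP1 builds up when IMPase is blocked and the TR-FRET signal falls; potency is read from the fitted curve at half-maximal effect; plate controls were basal vehicle for no effect and high inhibitor control for full effect; nearly all actives have a fitted effect of over 50% in size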
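CHO-M1, 2000 cells/well, 16–30 h culture; cpd + low Li+, 30 min 37C; lysis with d2-IP1/Eu-anti-IP1 Ab, 10 min RT; TR-FRET 665/620 ratio and 620 channel; AC50 via Hill.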
HTT aggregate – reduces HttQ103-GFP aggregates in PC12 cells; PC12 HttQ103-GFP aggregates, Acumen cytometry, 40 h; Potency, µM (highest dose often 46.1 µM), for the others: top-dose activity change, negative = inhibition, hits mostly inhibitors; hit rate 1.1% among 220,000; AID 1688; also: potency is read from the fitted curve at half-maximal effect; % is scaled to controls: 0 for no effect and ±100 for the full control effect; nearly all actives have a fitted effect of over 60% in size
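Using laser scanning cytometry, GFP-positive aggregates were counted after lysis of PC12 cells induced with 100 nM tebufenozide to express HTT exon 1 Q103–GFP. Compounds were tested in titration.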
ERK EGF inh – blocks ERK signaling stimulated by EGF; HEK293-V1b, EGF-stimulated phospho-ERK AlphaScreen; Potency, µM (doses to about 11.5 µM), for the others: at the highest dose activity change, negative = inhibition, hits mostly inhibitors; hit rate 0.41% among 130,000; AID 1454;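 also: potency is read from the fitted curve at half-maximal effect; plate controls were stimulated vehicle wells for no effect and unstimulated vehicle basal for full effect; nearly all actives have a fitted effect of over 55% in size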
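Phospho-ERK1/2 measured by AlphaScreen (SureFire) after 5 min 25 nM EGF stimulation of V1b-expressing HEK293 cells preincubated 30 min at 37C with titrated compounds; data scaled to DMSO and EGF controls, Hill-fitted AC50.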
NPSR antag – neuropeptide S receptor (human) antagonism, cAMP | Q6W5P4 | CHO-NPSR cells, cAMP TR-FRET, antagonist mode | Potency, µM (highest dose often 38.3 µM), for inactives: top-dose activity change, negative = inhibition, actives largely listed as inhibitors | hit rate 1% among 220,000; also: potency is read from the fitted curve at half-maximal effect; % is scaled to controls: 0 for no effect and ±100 for the full control effect; nearly all actives have a fitted effect of over 50% in size
Target sequence (Q6W5P4 whole entry, looked up): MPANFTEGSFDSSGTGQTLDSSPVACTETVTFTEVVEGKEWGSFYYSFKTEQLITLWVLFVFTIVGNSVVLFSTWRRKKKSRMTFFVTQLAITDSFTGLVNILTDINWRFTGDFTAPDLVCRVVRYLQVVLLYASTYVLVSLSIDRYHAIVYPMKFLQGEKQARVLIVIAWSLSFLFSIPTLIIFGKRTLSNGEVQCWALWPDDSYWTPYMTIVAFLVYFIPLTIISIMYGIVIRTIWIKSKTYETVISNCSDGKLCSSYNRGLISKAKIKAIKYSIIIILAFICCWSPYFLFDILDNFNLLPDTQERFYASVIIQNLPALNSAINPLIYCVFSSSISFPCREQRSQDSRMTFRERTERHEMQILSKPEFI
ERK pERK EGF – reduces EGF-stimulated ERK phosphorylation in HEK293 cells | shares compounds with ERK EGF inh | HEK293 EGF-stimulated ERK phosphorylation, AlphaScreen | hit rate 60% among 60 | Potency, µM (series often up to 57.5 µM), without a hit: top-dose activity change, negative = inhibition, most hits filed as inhibitors | AID 1725
c-Raf inh – c-Raf inhibition, ERK pathway follow-up | AID 1728 | 70 tested, under 10 active | shares compounds with ERK EGF inh | c-Raf kinase inhibition, homogeneous biochemical assay | activity change, negative = inhibition, % at 76.9 µM
MEK inh – blocks human MEK1 kinase activity in ERK pathway follow-up. AID 1732. 70 tested, under 10 active. homogeneous MEK kinase activity assay, ERK pathway. shares compounds with ERK EGF inh. Potency, µM (top dose mostly 76.9 µM), for inactives: at the highest dose activity change, negative = inhibition, usual class: inhibitors
Numbers without * were called inactive; ! = not confirmed by another sample; [ ] = remark or other dose. Calls follow the shape of the dose curve; as a rule, active = well fitted curve in the direction sought with a large enough effect; inconclusive = small, poorly fitted or top-dose-only effect, or another doubt; inactive = no such curve, though single readings can be large; an effect the other way counts as inactive or inconclusive.

What do the screens show for `NC(=O)CN1C[C@@H](O)CC1=O`?
HTT ATP protect: 1%[1.9 µM]

Results for COc1ccc2c3c([nH]c2c1)C(C)=NCC3 ?
HTT ATP protect: -20%; IMPase Li inh: inconclusive; HTT aggregate: 16µM*; ERK EGF inh: inconclusive; NPSR antag: -35%

What do the screens show for `O=[N+]([O-])c1ccc(O[C@@H]2O[C@H](CO)[C@@H](O)[C@H](O)[C@H]2F)c([N+](=O)[O-])c1`?
IMPase Li inh: -3%; ERK EGF inh: 0%; NPSR antag: -2%[46.1 µM]

How did CCN1C(=O)NC(=O)/C(=C/c2cc(C)n(-c3sc(C)c(C)c3C#N)c2C)C1=O do in these assays?
HTT ATP protect: -16%[10 µM]; IMPase Li inh: 6%; HTT aggregate: 4%; ERK EGF inh: inconclusive; NPSR antag: 3%; ERK pERK EGF: -4%; c-Raf inh: -9; MEK inh: inconclusive

Results for CCn1nc(-c2cccs2)nc2c(=O)n(C)c(=O)nc1-2 ?
HTT ATP protect: -92%[10 µM]; IMPase Li inh: 37%[38.3 µM]; HTT aggregate: 18µM*; NPSR antag: 2.5µM*; c-Raf inh: inconclusive; MEK inh: 0.89µM*

How did O=C(O)CN1CCN(CC(=O)O)CC(=O)[O][Hg][O]C(=O)C1 do in these assays?
HTT ATP protect: -45%[10 µM]; IMPase Li inh: 3%

Results for CC[n+]1c(-c2ccccc2)c2cc(N)ccc2c2ccc(N)cc21 ?
HTT ATP protect: -155%; IMPase Li inh: 29%; HTT aggregate: 14µM*; ERK EGF inh: 19%

Results for CCCCCn1c(N)c(C(=O)NCCN2CCOCC2)c2nc3ccccc3nc21 ?
HTT ATP protect: -16%[10 µM]; IMPase Li inh: 8%[38.3 µM]; HTT aggregate: inconclusive; NPSR antag: -27%[46.1 µM]

Results for C[C@@]12CC[C@H]3[C@@H](CCC4=C(O)C(=O)CC[C@]43C)[C@H]1CCC2=O ?
HTT ATP protect: 7%[1.9 µM]

What do the screens show for `CC(C)(C)c1nc(N2CCN(C(=O)c3ccco3)CC2)c2nnn(Cc3ccccc3Cl)c2n1`?
HTT ATP protect: 15%[10 µM]; IMPase Li inh: 28%[38.3 µM]; HTT aggregate: 6%[9.22 µM]; NPSR antag: 10µM*

How did O=C(/C=C/c1ccccc1)c1c(O)n(CCc2ccccc2)c(=O)[nH]c1=O do in these assays?
HTT ATP protect: 7%[10 µM]; IMPase Li inh: -3%; HTT aggregate: inconclusive; ERK EGF inh: 0%; NPSR antag: 13µM*

How did N=c1c2c(n(Cc3ccc(Cl)cc3Cl)c3c1CCC3)CCCC2 do in these assays?
HTT ATP protect: -49%; IMPase Li inh: 37%[38.3 µM]; HTT aggregate: 6.3µM*; NPSR antag: -11%[46.1 µM]

What do the screens show for `CO[C@@H]([CH2][Hg])CN1C(=O)c2ccccc2S1(=O)=O.Cn1c(=O)c2nc[nH]c2n(C)c1=O`?
HTT ATP protect: -2%[10 µM]; IMPase Li inh: -9%

How did CCC(=NCCc1c[nH]c2ccccc12)c1c(O)n(C)c(=O)n(C)c1=O do in these assays?
HTT ATP protect: -28%; IMPase Li inh: 45%[38.3 µM]; HTT aggregate: 7.9µM*; NPSR antag: -12%[46.1 µM]
